Data taken from PubChem BioAssay AID1347416 (National Center for Advancing Translational Sciences (NCATS), 2020).
The campaign covered roughly 4,100 compounds. About 1,600 (39%) were called active. Another 25% or so got no clear call; they are omitted. Calls follow the shape of the dose curve; as a rule, active = well fitted inhibition curve with a large enough effect; inconclusive = small, poorly fitted or top-dose-only effect; inactive = no such curve, though single readings can be large or run the other way. The list shows a part of the results.

Assay: qHTS Validation assay for Inhibitors of Plasmodium falciparum Dd2 growth in vitro; also: nearly all actives have a fitted effect of over 70% in size
Settings: P. falciparum Dd2 in RBCs, SYBR Green growth, 72 h; series mostly up to 28.7 µM; activity change, negative = inhibition: at the top concentration
Summary of the method: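 P. falciparum Dd2-infected red blood cells (2.5% hematocrit, 0.3% parasitemia) grown 72 h at 37 °C under 5% O2 with compounds in a titration, 29 uM to 0.5 nM final. Growth read as SYBR Green-1 fluorescence after ~16 h lysis; artesunate 300 nM as positive control.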
% is scaled to controls: 0 for no effect and ±100 for the full control effect; potency is read from the fitted curve at half-maximal effect.

Activity change, negative = inhibition, inactive:
CCCCSc1nnc2c(n1)OC(C)N(C(C)=O)c1ccccc1-2 (stereo unspecified) 9.17%
CC1(COc2ccccc2)COc2ccc(C(=O)NCc3cnccn3)cc2N1 (stereo unspecified) 53.5% [at 43.1 µM]
COc1ccc(C(=O)OCCc2cc3ccccc3c(=O)o2)cc1 24.1%
COCc1nc(C2CC(NC(=O)c3cc(-c4ccsc4)n[nH]3)C2)cc(=O)[nH]1 (stereo unspecified) 27.8%
CCc1ccc(CN(C(=O)c2cc3ccccc3oc2=O)C2CCS(=O)(=O)C2)cc1 (stereo unspecified) 4.23%
F[C@@H]1CN(CC2CC2)C[C@@H]1OCc1nc2ccccc2o1 2.15% [at 57.5 µM]
Cc1ccc(CN2CCc3nc(C(=O)Nc4nc(C)cs4)oc3CC2)cc1 -27.9% [at 43.1 µM]
CCOc1ccc2nc(N3CCN(C(=O)C(C)C)CC3)sc2c1 -11.4%
CNC(=O)[C@@H]1CN(C(=O)c2cc(OC)cc(OC)c2)C[C@H]1COC 15.4%
Cc1oc(C(C)C)cc1C(=O)N1CC[C@](C)(O)[C@@H](O)C1 77.2%
O=C(NCc1ccccc1F)C1CCN(C(=O)c2ncn3c2COC(c2ccc(F)cc2)C3)CC1 (stereo unspecified) 14.3%
CC(=O)N1Cc2ccccc2CC2(CCN(CC3CCOCC3)C2)C1 (stereo unspecified) 12.6%
O=C(c1ccc(-c2ncc3cnc(-c4cccc(F)c4)cn23)cc1)N1CCc2cccnc21 -17% [at 43.1 µM]
C[C@@H](c1ccccc1)N1C(=O)[C@@H]2CN(C(=O)c3cccnc3)CCN2C1=O 37.2% [at 43.1 µM]
COc1ccc(NC(=O)c2ccc3c(c2)NC(C)(COCC2CC2)CO3)cn1 (stereo unspecified) 41.9% [at 43.1 µM]
CCNC(=O)N1CC[C@H]2CC(=O)N([C@H](C(N)=O)C(C)C)CC[C@H]2C1 37.8% [at 43.1 µM]

Potency, active:
CCOC(=O)c1c(CN(C)C)n(-c2ccc(C)cc2)c2cc(Br)c(O)cc12 4.22 µM
Cc1ccc2nc(C)cc(Nc3ccc([N+](=O)[O-])cc3)c2c1 6.68 µM
CC1=C(C(=O)Nc2ccccc2)C(c2cc(Br)ccc2F)n2ncc(C(=O)Nc3ccccc3)c2N1 (stereo unspecified) 1.68 µM
COc1ccc(-n2c(/C=C(\C)O)nc(=O)c3c(C)cc(C)nc32)cc1 3.35 µM
CCc1c(C)c2ccc3c(c2oc1=O)CN(Cc1ccccc1)CO3 2.11 µM
Cc1c(Cl)cccc1Nc1nn2c(=O)c3ccc(C(=O)N(C)Cc4ccccc4)cc3nc2s1 16.8 µM
O=C(NCCc1cccnc1)c1ccc(-c2nnc3ccc(NC(=O)C4CCC4)cn23)cc1 6.68 µM
CCCN1C(CC(C)C)=NS(=O)(=O)c2cc(NC(=O)c3cccs3)ccc21 0.335 µM
CCN1CCN(C(=O)c2ccc(-c3nnc4ccc(NC(=O)C5CC5)cn34)cc2)CC1 6.68 µM
O=[N+]([O-])c1ccc(S(=O)(=O)N2CCn3cccc3C2c2ccc(Br)cc2)cc1 (stereo unspecified) 5.96 µM
